# Measured values taken from the supplement of paper PMC11417369.
# ± gives the standard deviation of the averaged measurements. Whole data set: some 25,000 sequences, median “ln(normalized median fluorescence intensity)” near 8.9, cut for the highest 2% near 10. What follows is part of a selection rich in the highest values, with near analogues and random picks from the rest.
# Tested on: PfAP2-LT AP2 domain (GST-tagged)
# Assay: gcPBM binding intensity (ln(normalized median fluorescence intensity)); higher = stronger DNA binding
# How it was run: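 For binding intensity, the highest Masliner-normalised natural-log median intensity across replicate spots of either probe orientation was taken. Protein bound to the array was stained with Alexa488 anti-GST antibody and scanned at 488 nm. The protein, GST-tagged P. falciparum DNA-binding domains from E. coli at about 25 μg on average, had been applied for 1 h to an Agilent 4 × 180k array of primer-extended double-stranded 36-bp intergenic genomic probes and negative controls.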
row,Sequence,gcPBM binding intensity (ln)
1,CATAAATACATACATACACACATATATATATATATA [CACACA_site2106],9.88 ± 0.085
2,ATATATCAAAATAATTGTACAAATTTTATATAATTT [XGTACX_site7249],8.53 ± 0.47
3,AAATTCCACCAACACACACACATATAAATAAATAAA [CACACA_site1233],9.86 ± 0.42
4,ATAGTTACACGCCAAAAAAAAAAAAAAAAAAAAAAA [CACACA_negctrl_site1133],8.21 ± 0.42
5,AAAAAAAAAAAACACACACACAAAAAAAAATATATA [CACACA_site1105],9.85 ± 0.54
6,AAATGTACAGGACGCACACACATATATATATATATA [CACACA_site3674],10.11 ± 0.05
7,TTATATTATATATATATTATATATATGTATGCATAA [TGCATGCA_negctrl_site481],8.72 ± 0.2
8,ATATTGGAATAAATTTGTACATATATATATTATTCA [XGTACX_site916],8.7 ± 0.44
9,AGTATACGCAGACACACACACACATATATATATATA [CACACA_site1735],10.22 ± 0.042
10,AAGAAAAAAAAAAAAACACACATATATATATATATA [CACACA_site2027],10.1 ± 0.14
11,AATAAATAAGCACATACACACATACATACATACATA [CACACA_site6075],9.54 ± 0.26
12,ATAATATATATGAAATGTACATAAATTTAATGCGAC [XGTACX_site5394],9.18 ± 0.45
13,AATACATACAGACACACACACACATATATATATATA [CACACA_site3558],10.36 ± 0.014
14,TATTAATACAGACACACACACACACTAATTAAAATA [CACACA_site7967],9.96 ± 0.2
15,AATAACCACCAACACACACACATATATATATATATA [CACACA_site3540],10.2 ± 0.24
16,TATATATATATATATGTGCGCATTACTTTAAGAATA,9.6 ± 0.25
17,AAAGGATATGGACACACACACACATATATATATATA [CACACA_site8686],10.5 ± 0.15
18,ATAAAAAAGAAACAAACACACATACATACAAACAAA [CACACA_site4256],9.47 ± 0.33
19,TAAATTTATGGACACACACACATATATATATATATA [CACACA_site4620],9.955 ± 0.021
20,TAGAAACCATAAAAATGTACTTAAAAATAGACAATT [XGTACX_site5007],8.78 ± 0.5

row,Sequence,gcPBM binding intensity (ln)
1,AAATAACATAATAAGGGTACATTAATTTCGATAATG [XGTACX_site835],8.77 ± 0.4
2,ATATATAATATATATGCATGTGACATTAATAATATA [TGCATGCA_site880],8.81 ± 0.4
3,TATATATATATATATATATATATATATGTGTATGTA [TGCATGCA_negctrl_site255],10.2 ± 0.26
4,ATATATTTCAAAGGGGTGCAGGCATATTTAAGCAAA,8.69 ± 0.49
5,TATAAATACAGATACACACACACACCGATATATATA [CACACA_site5271],9.94 ± 0.18
6,ATATATATATATATATGTACGTACTCAGTTATGCCT [XGTACX_site453],10.2 ± 0.29
7,TATAAATATACAAACACACATACAAACATATATATA [CACACA_site1120],9.24 ± 0.37
8,ATGAGTGCACAAATATATATATATATATATATATAT [CACACA_negctrl_site404],10.2 ± 0.26
9,TCATCATATTATATATGTACATATATAATAATTTAT [XGTACX_site1625],8.62 ± 0.42
10,AAAAAAAAAAAAGAAACACACACATATATATATATA [CACACA_site8525],9.94 ± 0.3
11,AATAATAAATATATATATATATATATATATATATTT [CACACA_negctrl_site786],9.04 ± 0.21
12,ACTTGTAAGAAACACACACACACACCGATATATATA [CACACA_site4594],10.1 ± 0.31
13,AAAAAAAAAAAACACACACACACATAAATATATATA [CACACA_site149],10.1 ± 0.18
14,AATATAAATAAAAACACACACACACGGATATTTATA [CACACA_site7134],10 ± 0.25
15,TACACCCATGGACACACACACACGCATAAAAAAAAA [CACACA_site4933],9.85 ± 0.58
16,ATTCTTTACTCATAAAATTATATTATATAAACTTTT [XGTACX_negctrl_site554],8.45 ± 0.52
17,AATATTCTATATGATACATGCATGATGGAATAAAAA [TGCATGCA_site980],8.93 ± 0.3
18,TGAATAAATATATATACACACATATATGTATATATT [CACACA_site1642],8.95 ± 0.37
19,TGATTTGTGCCGATTTGTACACATTTATATATATAT [XGTACX_site2154],9.13 ± 0.35
20,CATATACACGAACACACACACATATAAATAAATATA [CACACA_site6379],9.74 ± 0.29

row,Sequence,gcPBM binding intensity (ln)
1,TTATATATATATATATGTACACATATATAACATGAT [XGTACX_site6643],9.19 ± 0.28
2,AAAAAAAAAAAAAACACACACACAAAAAAAAATATA [CACACA_site1104],9.68 ± 0.35
3,TATATACACAGACACACACACACATACACGCACATA [CACACA_site6909],10.1 ± 0.22
4,CTGAGGAAGCTAATTACACACATGCATATTTTTTTT [CACACA_site2177],9.08 ± 0.28
5,TTTTTTCAATAAATAATCGTATATTGAATAATAATA [CACACA_negctrl_site822],8.07 ± 0.37
6,AACATATACACGAACACACACACATATAAATAAATA [CACACA_site6380],9.87 ± 0.23
7,ATTCTTAAATGTGGTTGTACATATTATCACCTTTAA [XGTACX_site8188],8.75 ± 0.42
8,AAAAAAAAAAAACACACACACACATTCAATATAAAA [CACACA_site40],9.76 ± 0.28
9,ATAAATACTAGGCACACACACATATATATATATATA [CACACA_site2080],10.4 ± 0.014
10,GTTTTATAAAAAGGCGCACACATATACATAAATATA [CACACA_site1864],9.37 ± 0.47
11,AAAAAAAAAAAACACACACACACACCCATACATACA [CACACA_site707],10.4 ± 0.14
12,GTAGAGAAAAAAATGTGGACACAAAAAATAAAAAGG [XGTACX_site4058],8.96 ± 0.45
13,TGAACTCACGAGCACACACACACATATATATATATA [CACACA_site8248],10.3 ± 0.25
14,CATATTATATTTTCATGTACACATAACATATTTATA [XGTACX_site4787],8.76 ± 0.42
15,TTCATTTATATAATCACACATTTTATCATCTATGTT [CACACA_site4327],8.98 ± 0.47
16,TGAACCAGATTTAGAAGTACTAAATATTACATACAT [XGTACX_site2437],8.7 ± 0.47
17,CACCCATAAATATACACACGCACAACACAAAATAAA [CACACA_site2903],9.63 ± 0.41
18,ATACAACAAAAATAAGCACACACAAATATACATACA [CACACA_site9201],9.7 ± 0.4
19,CAAGAAAATGGACACACACACATATATATATATATA [CACACA_site6010],10.37 ± 0.092
